Out of some 310,000 compounds screened, about 14,000 (4.5%) showed an effect of 50% or more. Effects have a minus sign here. Shown is part of a subset that was picked to be rich in strong results.
The compounds below were run against human ether-à-go-go-related gene (hERG) potassium channel (human, UniProt Q12809) (assay: primary screen, population patch clamp on CHO cells stably expressing hERG; higher = less effect of the substance).
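Further: peak tail current of the secondary pulse compared with the same well before compound.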

Sequence of human ether-à-go-go-related gene (hERG) potassium channel (Q12809 whole entry, looked up): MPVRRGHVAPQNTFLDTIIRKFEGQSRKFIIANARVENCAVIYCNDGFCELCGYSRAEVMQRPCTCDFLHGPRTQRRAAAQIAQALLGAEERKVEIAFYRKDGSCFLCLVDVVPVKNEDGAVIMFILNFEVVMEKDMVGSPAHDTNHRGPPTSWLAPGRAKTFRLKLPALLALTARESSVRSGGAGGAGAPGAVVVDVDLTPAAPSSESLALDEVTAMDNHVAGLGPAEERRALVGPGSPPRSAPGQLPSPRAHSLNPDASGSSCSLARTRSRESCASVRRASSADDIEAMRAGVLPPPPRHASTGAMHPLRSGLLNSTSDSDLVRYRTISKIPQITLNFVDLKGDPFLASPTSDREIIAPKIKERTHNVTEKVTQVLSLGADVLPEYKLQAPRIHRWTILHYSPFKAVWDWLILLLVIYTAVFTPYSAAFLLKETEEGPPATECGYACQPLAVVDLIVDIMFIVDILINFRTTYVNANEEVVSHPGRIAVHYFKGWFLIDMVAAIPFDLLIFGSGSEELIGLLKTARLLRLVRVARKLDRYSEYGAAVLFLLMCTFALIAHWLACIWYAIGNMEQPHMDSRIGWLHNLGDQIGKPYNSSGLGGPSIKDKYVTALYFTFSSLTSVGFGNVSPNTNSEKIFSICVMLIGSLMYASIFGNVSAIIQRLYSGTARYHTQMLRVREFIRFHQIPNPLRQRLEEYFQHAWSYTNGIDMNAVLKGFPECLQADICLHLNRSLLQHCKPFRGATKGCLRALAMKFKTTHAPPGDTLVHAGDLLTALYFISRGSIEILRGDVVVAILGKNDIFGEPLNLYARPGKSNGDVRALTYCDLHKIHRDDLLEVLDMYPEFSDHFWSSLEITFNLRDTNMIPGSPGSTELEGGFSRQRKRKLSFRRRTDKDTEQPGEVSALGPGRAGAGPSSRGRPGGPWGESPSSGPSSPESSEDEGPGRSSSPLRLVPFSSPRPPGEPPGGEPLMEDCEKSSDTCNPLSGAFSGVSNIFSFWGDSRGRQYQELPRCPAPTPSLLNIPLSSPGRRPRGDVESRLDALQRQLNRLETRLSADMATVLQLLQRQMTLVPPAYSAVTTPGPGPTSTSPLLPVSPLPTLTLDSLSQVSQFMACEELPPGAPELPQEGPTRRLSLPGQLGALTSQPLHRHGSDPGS

Structure (SMILES) | hERG current change (%, negative = inhibition) at 10uM
CSc1nc(N2CCOCC2)cc(N2CCOCC2)n1 | 7.09%
CC1=CC(C)(C)Nc2ccc(OC(=O)CCN3C(=O)c4ccccc4C3=O)cc21 | 0.14%
CS(=O)(=O)N(CC(=O)N1CCCC1)c1ccc(OCc2ccccc2)cc1 | -15.7%
CCCCn1c(N)c(N(CC(C)C)C(=O)CSC(C)C(=O)Nc2cc(C)on2)c(=O)[nH]c1=O (centres unmarked) | 9.14%
Cc1nc2cc(NCc3ccccc3O)ccc2n1Cc1ccccc1 | 13.8%
CCCCOc1ccc(/C=C/C2=CC(C)(C)NC(=S)N2)cc1OCC | 7.58%
COc1ccc(-c2nn(-c3ccccc3)cc2/C=N/N=C(N)N)cc1OC | -27.8%
CCc1ccc(Nc2n[n+](-c3ccccc3)c(-c3cccc(Cl)c3Cl)s2)cc1.[Cl-] | -1.43%
Clc1ccc2c(c1)C(c1ccccc1Cl)=NCc1nnc(N3CCN(CCSc4ccccc4)CC3)n1-2.O.O=C(O)/C=C/C(=O)O | -66.5%
Cc1cc(NC(=O)CCN2CCN(C)CC2)ccc1Br.Cl | -7.85%
S=C(NCc1ccc(Cl)cc1)N1CCN(c2ccccn2)CC1 | -23.9%
Cc1cc(C)cc(OCC(=O)Nc2ccc(N3CCCC3)cc2)c1 | 11.9%
c1ccc(NC2=NCCN2CCCC2CCCCC2)cc1 | -47.6%
CC1(C)NC(=O)N(CC(O)COC2CCCCC2)C1=O (centres unmarked) | 8.64%
C/C(=N/N1CCN(Cc2cccc3ccccc23)CC1)c1cccnc1 | -50.1%
Cc1ccc(C(O)CN2C3=NCCCN3c3ccccc32)cc1.Cl (centres unmarked) | -67.4%
CC(=O)N(C)c1ccc(NS(=O)(=O)Cc2ccccc2)cc1 | -8.12%
Cc1ccc(NC(=O)CN2CCN(Cc3ccccc3)CC2)c(Br)c1.Cl | -72.5%
O=[N+]([O-])c1cc(CN2CCC(O)CC2)ccc1Cl | 9.08%
O=C(NC1CCCCC1)C(c1ccc2ncccc2c1)N(Cc1ccccc1)C(=O)c1cccs1 (centres unmarked) | -60.4%
Cc1ccc(S(=O)(=O)N(CC(=O)NCC2CCCO2)Cc2cccc(C)c2)cc1 (centres unmarked) | -60.5%
COc1ccc(S(=O)(=O)Cc2ccc(C(=O)N3CCN(c4ncccn4)CC3)o2)cc1 | -16.8%
O=C(N/N=C/c1c(O)n(C2CC2)c(=S)[nH]c1=O)c1ccccc1O | 2.57%

Structure (SMILES) | hERG current change (%, negative = inhibition) at 10uM
C/C(=N/NC(=O)c1ccncc1)c1ccc(NC(=O)c2ccccc2)cc1 | 7.92%
CCN(CC)CCN(C(=O)c1cccc([N+](=O)[O-])c1)c1nc2ccc(OC)cc2s1.Cl | -39.1%
CCN1C(=O)/C(=C2\C=Cc3cc(C)ccc3N2CC)OC1=S | 0.13%
CC(C)Cn1c(N)c(C(=O)COC(=O)CC23CC4CC(CC(C4)C2)C3)c(=O)n(C)c1=O | -16.2%
O=C(NCc1ccc(F)cc1)C1CCN(C(=O)NCc2ccccc2)CC1 | 6.31%
CCN(CC)CCOCCOc1ccc(Cl)c2ccccc12 | -68%
Cc1ccccc1S(=O)(=O)Cc1ccc(C(=O)NCCCN2CCN(C)CC2)o1 | -1.6%
COC(=O)c1cc(O)cc(OC)c1C(=O)c1c(O)cc(C)cc1O | 4.87%
CCC(=O)c1ccc(N2CCN(C(=O)Cc3ccccc3)CC2)c(F)c1 | -36.5%
CC1=C(C(=O)Nc2ccc(F)cc2)C(c2ccc(C)o2)C2=C(CC(C)(C)CC2=O)N1 (centres unmarked) | -7.85%
CC1CCN(Cc2cc(=O)oc3cc(O)c(Cl)cc23)CC1 | 9.11%
O=C(Nc1ccccc1)/C(=C/c1cccnc1)NC(=O)c1ccccc1 | 2.08%
Cc1ccc(/C=C/C(=O)NC2CCS(=O)(=O)C2)cc1 (centres unmarked) | 20.6%
CCc1ccc(-c2cc(C)no2)cc1S(=O)(=O)N1CCN(c2ccccn2)CC1 | 4.29%
O=C(NCCCn1ccnc1)/C(=C\c1ccco1)NC(=O)c1ccco1 | -35.3%
O=C(OCC1OC(n2ccc(=O)[nH]c2=O)C(O)C1OC(=O)c1ccccc1)c1ccccc1 (centres unmarked) | -67.9%
C=CCn1c(N2CCN(c3ccc(OC)cc3)CC2)nc2c1c(=O)n(C)c(=O)n2C | -32.1%
CC(C)CCN1CCC(n2nccc2NC(=O)c2ccc3c(c2)OCO3)CC1 | -5.16%
CCN1CCCC1CN(Cc1cc2ccc(C)cc2[nH]c1=O)C(=S)Nc1ccccc1C(=O)OC (centres unmarked) | -85.2%
CN1CCN(c2ccc(S(=O)(=O)N3CCCCC3)cc2NC(=O)COc2cccc(Cl)c2)CC1 | -49.1%
Cc1cc[n+](CC[n+]2ccc(C)cc2)cc1.[Br-] | 16.7%
COc1ccc(C2=NCC(=O)N(CC(=O)NCc3ccco3)c3sc4c(c32)CCCC4)cc1 | -35.7%
COc1cccc(C(=O)C2=NN(C(C)=O)CC2c2ccco2)c1 (centres unmarked) | -15.8%

Structure (SMILES) | hERG current change (%, negative = inhibition) at 10uM
COc1ccccc1NC(=S)N1CCc2cc(OC)c(OC)cc2C1 | -0.62%
CCOC(=O)C1(CCOc2ccccc2)CCN(CC2CC2)CC1 | -47.4%
Cc1cc(C)n(-c2cccc(CN3CCC(CO)(Cc4ccccc4)CC3)c2)n1 | -58.1%
O=c1[nH]c(/C=C\c2cccs2)nc(O)c1[N+](=O)[O-] | -4.76%
COc1ccc(-c2cc(C(=O)NCC3CCCO3)c3ccccc3n2)cc1 (centres unmarked) | -10.7%
O=C(NCCN1CCOCC1)c1sc2cc(Cl)ccc2c1Cl | -10.3%
Cc1ccccc1CN1C[C@@H]2C[C@@H](c3cn[nH]c3-c3ccc(F)cc3)N3CCC[C@@]23C1=O | -52.2%
Cc1cccc(C)c1NC(=O)C1(N(Cc2ccco2)C(=O)c2ccccn2)CCCC1 | 5.95%
CCOc1ccccc1CN1CCN(Cc2cc3ccccc3[nH]2)CC1CCO (centres unmarked) | -59.3%
O=C(NCc1c(Cl)cccc1Cl)c1ccc2nnsc2c1 | 8.96%
COc1ccc(C(=O)N2CCN(Cc3cc(OC)ccc3OC)CC2)cc1.O=C(O)C(=O)O | -36%
FC(F)(F)c1ccccc1CN1CCN(C2CCCCCC2)CC1.O=C(O)C(=O)O | -49.3%
O=C(Nc1ccc(-c2noc(-c3cccs3)n2)cc1)c1cccnc1 | -3.79%
COc1ccc(C(=O)NC2CCN(Cc3c(F)cccc3Cl)CC2)cc1OC | -1.46%
COCCNc1oc(-c2ccco2)nc1S(=O)(=O)c1ccccc1 | 2.69%
CCCNS(=O)(=O)c1ccc(OCC(=O)N2CCC(C(=O)OCC)CC2)cc1 | -12.6%
COc1ccc(/C=N/NC(=O)c2ccccc2F)cc1CN1CCN(c2ccc(F)cc2)CC1 | -76.2%
CC(C)N1CCc2c(sc(NC(=O)Cc3ccccc3)c2C#N)C1.Cl | -16%
CCC(C)[C@H](N)c1nnc(SCC(=O)Nc2cccc(Cl)c2)o1.Cl (some centres unmarked) | -15.6%
CCCCNC(=O)CCn1nc(-c2ccc(Cl)cc2)ccc1=O | -23.4%
CC(=O)N1CCC(N2CCCC(C(=O)c3cccc(Cl)c3)C2)CC1 (centres unmarked) | 5.55%
CS(=O)(=O)N1Cc2ccccc2CC1C(=O)OCC(=O)Nc1ccc2ccccc2c1 (centres unmarked) | 7.36%
Cc1ccc2c(ccc[n+]2CC(=O)c2ccccc2)c1.[Br-] | -13.1%

Structure (SMILES) | hERG current change (%, negative = inhibition) at 10uM
CCN(Cc1ccccc1)S(=O)(=O)c1cc(C(=O)OC)n(C)c1 | -32.9%
CCOc1ccc(N/C(SCc2cccc([N+](=O)[O-])c2)=C(/C#N)C(N)=O)cc1 | -59.1%
Cc1cc(CNC(=O)CC2C(=O)NCCN2Cc2ccccc2C(F)(F)F)nn1C (centres unmarked) | 9.04%
COc1ccc(NC(=O)c2ccccn2)cc1OC | 3.32%
O=C(NC1CCCCC1)c1ccc(S(=O)(=O)c2ccccc2Cl)c([N+](=O)[O-])c1 | 1.94%
Cc1cc(C(=O)N2CCN(c3cc(Cl)ccc3C)CC2)on1 | -58.7%
CCOc1ccc2[nH]c(=O)c(CN(Cc3cccnc3)C(=O)Nc3ccccc3OC)cc2c1 | -6.63%
O=c1cc(-c2ccc(O)c(-c3c(O)cc(O)c4c(=O)cc(-c5ccc(O)cc5)oc34)c2)oc2cc(O)cc(O)c12 | -7.09%
O=C(CCc1ccccc1)Nc1ccc(S(=O)(=O)N2CCOCC2)cc1 | -28.1%
O=S(=O)(NCC(c1ccc2c(c1)OCO2)N1CCOCC1)c1ccc(Br)cc1 (centres unmarked) | -16%
CCN(CC)S(=O)(=O)c1ccc(/C=C/C(=O)Nc2c(C)n(C)n(-c3ccccc3)c2=O)cc1 | 19.4%
CC(C)(CC(=O)O)CC(=O)Nc1ccc2c(c1)ncn2CCc1ccccc1 | 15.8%
Nc1c(N(CCC2=CCCCC2)C(=O)COc2ccc(F)cc2)c(=O)[nH]c(=O)n1Cc1ccccc1 | -6.12%
CSc1ccc(/C=N/N2CCN(Cc3ccccc3)CC2)cc1 | -5.46%
Cc1oc2c(c1C(=O)N1CCOCC1)C(=O)c1ccccc1C2=O | 5.25%
CCc1ccc(C(=O)COC(=O)c2ccco2)cc1 | 9.18%
COc1ccc2cc(CN(C(=O)Nc3ccccc3)C3CCCC3)c(=O)[nH]c2c1 | -60.5%
CCOc1ccc(C(=O)NCCNC(=O)c2ccc(OCC)cc2)cc1 | 9.15%
COc1ccc(S(=O)(=O)Nc2cccc(-n3cnnn3)c2)cc1 | 1.11%
Cc1cccc(Oc2coc3cc(OC(=O)c4cncc(Br)c4)ccc3c2=O)c1 | -5.03%

Source: article PMC4336329 (PLoS ONE, 2015)
